Results as given in PubChem BioAssay (NCI).
The panel holds about 79,000 compounds, 15% with a hit somewhere; the sample as a whole holds those more often. Active and inactive are the calls of the source. No stated cut-off is given here; in the data, active means growth inhibition above about 70%; inactive means the rest.

Legend:
[1] = NCI Yeast Anticancer Drug Screen. Data for the rad50 strain (AID 155);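 further: 0% = growth of vehicle-only cultures of the same strain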; settings: S. cerevisiae rad50 strain growth inhibition; at 50.0 µM; stronger effect = higher value
Method in brief: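 Growth of the mutant yeast was measured after compound exposure and referenced to vehicle-treated cultures.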

[2] = NCI Yeast Anticancer Drug Screen. Data for the mec2-1 strain (AID 157); settings: S. cerevisiae mec2-1 strain, at 50.0 µM, stronger effect = higher value
Method in brief: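 Strain: mec2-1 (DNA repair/cell cycle alteration). Compound exposure, then growth measured; inhibition expressed relative to vehicle.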

[3] = NCI Yeast Anticancer Drug Screen. Data for the sgs1 mgt1 strain (AID 161);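 further: 0% = growth of cultures given vehicle only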; settings: S. cerevisiae sgs1 mgt1 strain, at 50.0 µM, stronger effect = higher value
Method in brief: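 Inhibition of yeast growth, normalised to vehicle-treated controls, is reported for a strain bearing genetic alterations in DNA damage repair.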

[4] = NCI Yeast Anticancer Drug Screen. Data for the cln2 rad14 strain (AID 165);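 further: 0% = growth equal to vehicle treated cultures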; settings: S. cerevisiae cln2 rad14 strain, at 50.0 µM, stronger effect = higher value
Method in brief: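 Compounds are applied to the cln2 rad14 yeast strain, and growth is then compared with that of vehicle-treated cultures to give inhibition.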

[5] = NCI Yeast Anticancer Drug Screen. Data for the bub3 strain (AID 167); settings: S. cerevisiae bub3 mutant strain, at 50.0 µM, stronger effect = higher value
Method in brief: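 Whole-cell yeast assay. The mutant strain was incubated with compounds, and growth inhibition was determined by comparison with vehicle-treated cells.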

[6] = NCI Yeast Anticancer Drug Screen. Data for the mlh1 rad18 strain (AID 175); settings: S. cerevisiae mlh1 rad18 strain growth inhibition; at 50.0 µM; stronger effect = higher value
Method in brief: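 Read-out is yeast growth inhibition, calculated against vehicle-only controls. The compound was applied to a strain engineered with DNA damage repair alterations.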

Measured: growth inhibition

Cc1ccc(S(=O)(=O)N/N=C/c2oc(-c3ccncc3)c(-c3ccncc3)c2[N+](=O)[O-])cc1
inactive: [1] -1.15% | [2] 10.8% | [3] 17.4% | [4] 27.8% | [5] -11.5% | [6] 17.1%

Cn1cnc([N+](=O)[O-])c1Sc1nc2ncccc2[nH]1
inactive: [1] -5.6% | [2] -7.1% | [3] -20.1% | [4] 16.6% | [5] -8.9% | [6] 0%

Brc1c(CCc2ccc3ccccc3c2Br)ccc2ccccc12
inactive: [1] 0.1% | [2] 10.2% | [3] 13.2% | [4] -6.75% | [5] -2.8% | [6] 19.6%

CCCCS/C=C1\CC2OC(=O)C3(C)CCCC(C)(C1=O)C23 (centres undefined)
inactive: [1] -1.85% | [2] 15.2% | [3] 8.15% | [4] -3% | [5] 11.5% | [6] 26.6%

O=C1c2cc(O)c(O)cc2O[C@H](c2ccc(O)c(O)c2)[C@H]1O
inactive: [1] 2.15% | [2] -35.1% | [3] 11.8% | [4] 16.2% | [5] -8.7% | [6] -46.7%

Nc1cc([N+](=O)[O-])cc(S(=O)(=O)O)c1O
inactive: [1] -5.15% | [2] -2.95% | [3] -14.2% | [4] -65.8% | [5] 7.45% | [6] -26%

O=C(O)c1ccc(OCCOc2ccccc2)c(Cl)c1
inactive: [1] 31% | [3] 61.3% | [4] 40.2% | [5] 63.6% | [6] 61%
active: [2] 74.8%

Cc1nc2scc(C)c2c(=S)[nH]1
inactive: [1] -0.85% | [2] 1.5% | [3] 6.75% | [4] -38.9% | [5] -11.8% | [6] -2.45%

CCN(CC)C(=O)c1ccccc1
inactive: [1] 7.75% | [2] 8.6% | [3] -10.3% | [4] -2.65% | [5] -24.6% | [6] 10.3%

CN1C(=O)NC(=O)C1(C)C=O (centres undefined)
inactive: [1] 2.8% | [2] 0.9% | [3] -2.7% | [4] 5.95% | [5] 10.9% | [6] -12.1%

CCCCCCCCCCCCCCCCCCCCCC
inactive: [1] -28.1% | [2] -26.1% | [3] -8.7% | [4] 0% | [5] -25.9% | [6] -18.1%

O=[N+]([O-])c1ccc(N/N=C(\Cc2ccccc2)c2ccccc2)c([N+](=O)[O-])c1
inactive: [1] 6.8% | [2] 2.25% | [3] 6.2% | [4] -20.3% | [5] -5.75% | [6] 2.3%

O=c1c(Cl)c(Cl)cnn1CCc1ccncc1
inactive: [1] 2.2% | [2] -4.05% | [3] -19.6% | [4] 11.4% | [5] -7.3% | [6] -2.65%

CCCOc1ccc(OCC(=O)c2ccccc2)cc1
inactive: [1] -23.9% | [2] -32.5% | [3] 25.8% | [4] 5.3% | [5] 61.5% | [6] 8%

CCN(CC(=O)NC(=O)c1ccccc1)c1ccccc1
inactive: [1] -1.75% | [2] -14% | [3] -4.75% | [4] -34.5% | [5] 5.5% | [6] -12.7%

O=C(NC(=O)c1c(Cl)nc2sccn12)Nc1ccc(Cl)cc1
inactive: [1] -5.45% | [2] -14.1% | [3] -4.65% | [4] 0.85% | [5] -0.6% | [6] -23.9%

N#Cc1ccc(C=NC23CC4CC(CC(C4)C2)C3)cc1
inactive: [1] -12% | [2] -10% | [3] -6.7% | [4] 2.4% | [5] -2% | [6] -4.1%

CCOC(=O)C(C)(Cc1cccc2ccccc12)C(=O)OCC
inactive: [1] -33.6% | [2] -19.3% | [3] 5.1% | [4] -54.2% | [5] 29.8% | [6] -24.9%

CCCC(=O)Nc1ccc2c(ccn2COC)c1
inactive: [1] -37.2% | [2] -2.2% | [3] -2.05% | [4] 8.7% | [5] 8.45% | [6] -18.2%

CCN(CCO)CCCC(C)Nc1ccnc2cc(Cl)ccc12 (centres undefined)
inactive: [1] -43.2% | [2] -66.5% | [3] -33.4% | [4] -132% | [5] -45.9% | [6] -63.4%

COC1CCC(C(C)=O)C(C#N)(C#N)C1(C#N)C#N (centres undefined)
inactive: [1] -6.3% | [2] -1.25% | [3] -12.1% | [4] -4.95% | [5] -12.5% | [6] -13.8%

CCOC(=O)/C=C1/Nc2cc(F)c(F)cc2NC1=O
inactive: [1] -36.1% | [2] 14.1% | [3] 16% | [4] 13.8% | [5] 14.6% | [6] -56%

CC(C)CCOC(=O)C(O)C(O)C(=O)OCCC(C)C (centres undefined)
inactive: [1] 14.2% | [2] 12.5% | [3] -3.05% | [4] -39% | [5] -0.85% | [6] 13.2%

O=C(c1ccccc1)c1ccc2c(c1)-c1ccccc1-2
inactive: [1] 7.3% | [2] -7% | [3] 15.1% | [4] -21.1% | [5] 12.8% | [6] 12.8%

CC1(C)C2CC3OC3(C)C1C2 (centres undefined)
inactive: [1] 21.3% | [2] -7% | [3] 12.4% | [4] -55.9% | [5] -19.9% | [6] -10.8%

O=C(CCCn1cnc([N+](=O)[O-])n1)NCCn1ccnc1[N+](=O)[O-]
inactive: [1] -3.1% | [2] -7.3% | [3] -10.3% | [4] -5.1% | [5] -13.6% | [6] -26.3%

N#CCc1cn(-c2ccccc2)nn1
inactive: [1] -7.85% | [2] 8.3% | [3] -9.5% | [4] 5.45% | [5] 0.45% | [6] -25.2%

O=C(O)c1cc(C(=O)Nc2cccc3ccccc23)c(C(=O)O)cc1C(=O)Nc1cccc2ccccc12
inactive: [1] 14.6% | [2] 24.1% | [3] 17.6% | [4] -5.4% | [5] 6.4% | [6] 22.8%

COc1cc2c(cc1OC)C1=C(/C=C\C(C)=O)CCN1CC2
inactive: [1] -6.9% | [2] 20.9% | [3] -4.45% | [4] -8.65% | [5] 0.1% | [6] 5.55%

O=NN(CC1(O)OCC(O)C(O)C1O)C(Cc1c[nH]c2ccccc12)C(=O)O (centres undefined)
inactive: [1] -8.7% | [2] -22.9% | [3] -27.1% | [4] 2.1% | [5] -0.5% | [6] -4.8%

CCS(=O)(=O)/C=C(\C(=O)c1ccccc1)c1ccccc1
inactive: [4] 47.2%
active: [1] 83.1% | [2] 93.5% | [3] 94% | [5] 89.8% | [6] 93.3%

CC(=O)Nc1ccc(C(=O)CC(c2ccccc2)N2CCOCC2)cc1 (centres undefined)
inactive: [1] 4.3% | [2] 14.1% | [3] 11.9% | [4] -19% | [5] 26.1% | [6] 2.8%

CCOC(=O)C(N)C(O)c1ccncc1 (centres undefined)
inactive: [1] -8% | [2] -2.45% | [3] -4.25% | [4] -19.8% | [5] 1.5% | [6] 2.2%

CCOc1ccccc1C1=CCCCCC1
inactive: [1] -0.65% | [2] -5% | [3] -9% | [4] -24.6% | [5] -10% | [6] 1.3%

CCCCCCCCCCCCCCCCCC(=O)N1CC[N+](C)(C)CC1
active: [1] 99.7% | [2] 99.7% | [3] 99.7% | [4] 99% | [5] 99.3% | [6] 99.5%

CSc1nc(=O)cnn1C
inactive: [1] -22.3% | [2] -8.6% | [3] -15.6% | [4] -0.5% | [5] -49.2% | [6] -5.35%

NC(=O)c1cc(Cl)ccc1O
inactive: [1] 14.5% | [2] 12.5% | [3] 18.4% | [4] 3.1% | [5] -4.05% | [6] 11.6%

CC(=O)OCC(OC(C)=O)C(OC(C)=O)C(OC(C)=O)C(OC(C)=O)c1cnn(-c2ccccc2)n1 (centres undefined)
inactive: [1] 15.9% | [2] -1.85% | [3] 11.6% | [4] 32.1% | [5] 6.05% | [6] -10.6%

N#CCCC(CC#N)N1CCN(C(CC#N)CCC#N)CC1 (centres undefined)
inactive: [1] -33.5% | [2] -48.9% | [3] -11.8% | [4] -6.3% | [5] -13.1% | [6] -19.4%
